Source: PubChem (NMMLSC)
Rac1 wt GTP bind – modulators of human Rac1 wildtype GTP binding; P63000; GTP binding activity (% of control), % at 10 µM; AID 757; actives 0.27% (n = 190,000); GST-Rac1 beads, fluorescent GTP binding, flow cytometry; actives lie on both sides; 0 = cold GTP competed, 100 = untreated;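 active = GTP binding activity at least 20 points away from the 100% control level, either lower or higher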
Rab7 wt modul – dog Rab7 wildtype GTP binding, inhibitors and activators | GST-Rab7 beads, fluorescent GTP binding, flow cytometry; actives lie on both sides; untreated = 100%, excess cold GTP = 0% | GTP binding activity (percent of control), % at 10 µM | actives 0.055% (n = 190,000);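 active = fluorescent GTP binding to Rab7 beads changed by at least 20 points from the 100% baseline, either direction, mostly lower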;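 note: median green fluorescence of bound Bodipy-FL-GTP per Rab7 bead population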
Cdc42 wt – human Cdc42 wildtype GTP binding change, either direction; GST-Cdc42 beads, Bodipy-GTP binding, flow cytometry; actives lie on both sides; actives 0.2% (n = 190,000); P60953; AID 761; percent activity (GTP binding), % at 10 µM;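 active = percent activity GTP binding at least 20 points away from the 100% baseline, either down as inhibitor or up as activator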;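 note: median bead fluorescence of bound Bodipy-FL-GTP at 100 nM; 0% = excess unlabeled GTP control and 100% = no compound control; below 100% means less GTP binding so inhibitor and above means activator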
Target sequence (P60953 whole entry, looked up): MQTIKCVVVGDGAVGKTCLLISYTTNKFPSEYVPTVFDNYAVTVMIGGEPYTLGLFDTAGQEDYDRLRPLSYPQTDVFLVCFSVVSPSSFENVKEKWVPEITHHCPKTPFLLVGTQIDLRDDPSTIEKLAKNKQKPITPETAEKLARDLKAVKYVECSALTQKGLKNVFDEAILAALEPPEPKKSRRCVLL
Rac1 act GTP bind – modulators of GTP binding to human Rac1 activated mutant; percent activity (GTP binding), % at 10 µM; actives 0.11% (n = 190,000); P63000; AID 764; GST-Rac1 activated beads, fluorescent GTP binding, flow cytometry; actives lie on both sides; 100% means binding = to untreated wells;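 active = GTP binding at least 20 percentage points away from the 100% baseline, in either direction, so actives lie on both sides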
HRas wt GTP – modulators of GTP binding to human HRas wildtype. actives 0.14% (n = 190,000). GTP binding activity, % at 10 µM. AID 759. GST-Ras wt beads, Bodipy-FL-GTP binding, flow cytometry; actives lie on both sides. P01112;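 active = GTP binding activity at least 20% away from the 100% baseline, either lowered as inhibitor or raised as activator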;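 note: 0% = unlabeled GTP competition control and 100% = no-compound control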
Target sequence (P01112 whole entry, looked up): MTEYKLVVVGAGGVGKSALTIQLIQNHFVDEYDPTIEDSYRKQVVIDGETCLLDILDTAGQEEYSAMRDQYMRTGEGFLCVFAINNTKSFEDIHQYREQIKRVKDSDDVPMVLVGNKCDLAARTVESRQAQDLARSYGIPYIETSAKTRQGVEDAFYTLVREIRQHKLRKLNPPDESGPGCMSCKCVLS
Rab2A wt mod – changes GTP binding to wildtype dog Rab2A, up or down | P61105 | GST-Rab2 wt beads, Bodipy-GTP binding, flow cytometry | GTP binding activity, % at 10 µM | actives 0.19% (n = 190,000) | AID 760;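 active = GTP binding activity at least 20 points away from 100%, either lowered or raised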;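 note: 0% = beads with excess unlabeled GTP and 100% = no-compound control corrected for plate trend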
Starred values were filed as active, the others as inactive; [ ] = dose if it differs, or a comment. Shown are actives, neighbours in structure and some others; about 0.37% of the full set was active somewhere.

SMILES	Rac1 wt GTP bind	Rab7 wt modul	Cdc42 wt	Rac1 act GTP bind	HRas wt GTP	Rab2A wt mod
CCn1c(C)c(C(C)=O)cc(C#N)c1=O	99	102	98	97	97	95
CCOC(=O)N1CCc2c(sc3c2c(=O)n(Cc2ccccc2)c(=O)n3Cc2cccc(C)c2)C1	98	94	97	95	96	96
CCOc1cccc(-c2nn3c(-c4ccco4)nnc3s2)c1	88	91	80	90	80	78*
COc1cccc(Oc2nnnn2-c2ccccc2)c1	104	98	99	99	99	99
Cn1cc(C(=O)N2CCc3ccccc3C2)c(=O)c2cc(S(=O)(=O)N3CCCCC3)ccc21	121*[activator]	104	110	103	111	111
Cc1cc(C)n(CC(O)Cn2c3ccc(Cl)cc3c3cc(Cl)ccc32)c(=O)n1 (stereo not given)	102	96	100	99	99	96
CC(=O)c1cccc(N(C(=O)Cn2nnc3ccccc32)C(C(=O)NCC2CCCO2)c2ccc(N3CCOCC3)cc2)c1 (stereo not given)	99	105	99	97	98	99
C=CCNC(=O)c1ccc(S(=O)(=O)CC)c(Cl)c1Cl	98	95	95	94	97	97
COc1ccc(CCNC(=O)NC2CCCCC2)cc1OC	96	96	97	95	96	97
Cc1nc(-c2ccccc2)sc1C(=O)NN	128*[activator]	104	125*[activator]	114	118	120*[activator]
COc1cc2[nH]c(=S)nc(NCC3CCCO3)c2cc1OC (stereo not given)	74*	88	74*	84	81	80
COc1cccc(NC(=O)COC(=O)/C=C/c2ccc(Cl)cc2Cl)c1	77*	86	79*	80	82	79*
O=C(Nc1ccc(Cl)cc1Cl)N1CCN(c2ncccn2)CC1	97	94	95	94	94	95
COC(=O)c1c(N2C(=O)[C@H]3[C@@H](C2=O)[C@]2(C(=O)Nc4ccccc42)N2CCC[C@@H]32)sc(C)c1C	103	112	99	95	100	102
CCCCCn1c(SCCc2ccccc2)nc2c1c(=O)[nH]c(=O)n2C	106	104	101	100	102	102
CN(C)S(=O)(=O)c1ccc(C(=O)NNc2nc(-c3ccccc3)c3cc(Br)ccc3n2)cc1	78*	90	85	88	83	82
COc1ccc(-c2noc(CCC(=O)N3CCN(c4cc(C)ccc4C)CC3)n2)cc1	82	85	80	75*	82	78*
S=C(NCCc1ccccc1)NC1CC1	123*[activator]	99	117	104	104	105
O=C(O)c1cc(N2N=C(C(F)(F)F)/C(=C/C=C/c3ccco3)C2=O)ccc1Cl	84	90	79*	76*	85	83
O=c1c2ccccc2nc2c3ccccc3c(NCc3ccccn3)nn12	65*	87	75*	82	76*	74*
Cc1ccc(-c2csc3nc4c5ccccc5c(NCCCN(C)C)nn4c(=O)c23)cc1	79*	90	72*	89	73*	77*
O=C(N1CCOCC1)C12CC3CC(C1)CC(n1cnc(Cl)n1)(C3)C2	105	97	106	100	102	101
O=C(COc1ccccc1[N+](=O)[O-])Nc1cc(Cl)ccc1C(=O)O	87	92	80	79*	85	83
CC(=O)NNc1nc(-c2ccccc2)c2cc(Br)ccc2n1	105	100	101	98	100	102
CCn1c2ccccc2c2nc3cc(C(=O)O)ccc3nc21	77*	98	83	87	85	84
SMILES	Rac1 wt GTP bind	Rab7 wt modul	Cdc42 wt	Rac1 act GTP bind	HRas wt GTP	Rab2A wt mod
COc1cc2[nH]c(=S)nc(NC3CCCCCC3)c2cc1OC	60*	88	69*	83	66*	69*
O=C(CCn1cnc2ccccc2c1=O)Nc1nc(-c2ccc(Br)cc2)cs1	104	103	105	101	103	103
Nc1c(S(=O)(=O)c2ccccc2)c2nc3ccccc3nc2n1/N=C/c1cccc(O)c1	88	95	74*	87	73*	70*
COc1ccc(C(=O)CCc2nc3ccccc3s2)cc1	99	103	98	98	99	99
Cc1cc(NC(=O)c2cccc(C(=O)Nc3cc(C)on3)n2)no1	88	93	79*	91	80	80
CN1CCN(CCC(=O)N2c3ccccc3Sc3ccc(Cl)cc32)CC1	102	98	104	97	100	98
COc1ccc(/C=N/NC(=S)Nc2cc(S(=O)(=O)N3CCOCC3)ccc2N2CCOCC2)cc1O	136*[activator]	119	116	114	117	116
CN(c1ccccc1)c1ccc(/C=N/NC(=O)CC#N)cc1	104	97	97	100	101	99
CCC(C(=O)NC1CCCC1)N(C(=O)Cn1nnc(-c2ccc(C)o2)n1)c1cnc2ccccc2c1 (stereo not given)	125*[activator]	101	107	106	104	105
Cc1cc(C)n2nc(SCCOc3ccccc3F)nc2n1	74*	92	66*	84	71*	71*
O=C(O)COc1ccccc1/C=N/Nc1ccc(S(=O)(=O)Nc2ccc(Cl)cc2)cc1[N+](=O)[O-]	84	94	79*	80	87	84
CN1CCN(S(=O)(=O)c2cccc(C(=O)Nc3sc4c(c3C(N)=O)CCCC4)c2)CC1	72*	85	79*	87	80	77*
CCC(C(=O)NC1CCCCC1)N(Cc1cccs1)C(=O)c1snc(C(N)=O)c1N (stereo not given)	92	101	103	95	96	93
Cc1ccccc1NS(=O)(=O)c1ccc(C)c(NS(C)(=O)=O)c1C	101	110	90	95	99	100
Cc1ccc(CNC(=O)COC(=O)c2ccc(S(=O)(=O)N(C)C)cc2)cc1	98	98	95	94	95	94
CCN1CCN(c2nc3c(c(=O)n(C)c(=O)n3C)n2Cc2cccc3ccccc23)CC1	120*[activator]	102	116	101	108	111
CC1(C)C2C/C(=N\O)C(C)(/[N+]([O-])=C/c3cccc([N+](=O)[O-])c3)CC21 (stereo not given)	94	97	96	92	95	94
COc1ccc(-c2nnc(S/C(=C/c3ccc(Cl)cc3)C(=O)O)o2)cc1	81	85	74*	73*	83	75*
OC(CNCCC1C=Nc2ccccc21)Cn1c2ccc(Cl)cc2c2cc(Cl)ccc21 (stereo not given)	144*[activator]	112	115	108	114	113
S=C(Nc1ccc(Oc2ccccc2)cc1)NC1CCCCC1	141*[activator]	104	115	107	107	115
